In PubChem BioAssay AID2113 (National Center for Advancing Translational Sciences (NCATS), 2009) one finds Potency data, which are given here for 17 molecules.

Inconclusive results are not listed. A call without a number means that no potency is given here. The source made the active and inactive calls. Calls come from the whole dose curve; as a rule, active = well fitted curve in either direction with a large enough effect; inconclusive = small, poorly fitted or top-dose-only effect; inactive = no such curve, though single readings can be large or run the other way.
Potency is the fitted concentration of half-maximal effect.

The experiment deals with Lysosomal alpha-glucosidase (Homo sapiens) (UniProt P10253). In words: Confirmation of Inhibitors and Activators of Human alpha-Glucosidase From Spleen Homogenate.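 For Potency: fluorescence of 4-methylumbelliferone released from a fluorogenic glucopyranoside substrate at pH 5.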 To be noted: alpha-glucosidase enzyme activity; series mostly up to 60.5 µM. A digest of the protocol: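 Compounds titrated against spleen-homogenate alpha-glucosidase, pH 5.0, 1 mM 4-MU-glucoside substrate, 37 C for 40 min. Fluorescence after pH 10 stop, normalised to no-enzyme and enzyme controls; Hill-equation AC50.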
Consider `CC1(CCc2ccc3c(c2)OCO3)NC(=O)c2ccccc2N1` (configuration not stated), for which the Potency result was “inactive”.

`CCCN1CNc2c(c(=O)[nH]c(=S)n2CCc2cc(OC)ccc2OC)C1`: the Potency is 20 µM (active).

`Cc1c(Nc2c3ccccc3nc3ccccc23)c(=O)n(-c2ccccc2)n1C`: the Potency result is “inactive”.

With `O=S(=O)(c1cccnc1)N1CCOCC1`, the Potency result is “inactive”.

On to `O=C1Cc2cc(S(=O)(=O)N3CCNCC3)ccc2N1`, for which the Potency result is “inactive”.

As for `Clc1ccc(Nc2ncnc3ccc(Br)cc23)cc1`, the Potency entry is “inactive”.

Regarding `CC(C)NCC(O)COc1cccc2[nH]ccc12` (configuration not stated), the Potency entry was “inactive”.

Regarding `CCC(=O)N1CCN(c2ccc(Cl)cc2NC(=O)c2ccc(N3CCCC3)c([N+](=O)[O-])c2)CC1`, the Potency result was “inactive”.

For the molecule `COc1cccc2cc(-c3nc(-c4ccccc4)c(C)s3)c(=O)oc12`, the Potency result was “inactive”.

On to `O=C(/C=C/c1ccc(O)c(O)c1)c1ccc(O[C@@H]2O[C@H](CO)[C@@H](O)[C@H](O)[C@H]2O)c(O)c1O`, for which the Potency result was “inactive”.

As to `Cc1ccc(S(=O)(=O)N2CCN(CC(=O)N/N=C\c3ccccn3)CC2)cc1`, the Potency result was “inactive”.

Regarding `O=C(Nc1cc(S(=O)(=O)N2CCOCC2)ccc1N1CCCC1)c1cc(=O)[nH]c2ccccc12`, the Potency entry is “inactive”.

Take `Nc1ccc(S(=O)(=O)N2CCOCC2)cc1`: the Potency result is “inactive”.

As to `Clc1cc2c(cc1/C=C/c1ccc3ccccc3n1)OCO2`, the Potency entry is “inactive”.

As to `O=C1CC(c2ccccc2)Cc2nc(NCc3ccco3)ncc21` (configuration not stated), the Potency result was “inactive”.

Turning to `C=CCSc1nc(-c2ccc3c(c2)OCO3)cc(C(F)(F)F)c1C#N`, the Potency result was “inactive”.

For `CCN(CC)S(=O)(=O)c1ccc2c(c1)-c1cc(S(=O)(=O)N(CC)CC)ccc1C2=NNC(N)=S`, the Potency entry was “inactive”.
